The full ranking holds about 33,000 sequences; the median of “E-score (-0.5 to 0.5)” is about -0.035, and the highest 2% start at about 0.34. This is one part of a sample in which the highest values are shown more often than they occur.
These sequences were tested against T1, Mot3 (UniProt P54785) (assay: PBM E-score (8-mer binding enrichment) (E-score (-0.5 to 0.5)); higher = stronger / more preferred TF binding). Conditions: protein concentration: 200 nM; construct: GST-full length.
T1 sequence: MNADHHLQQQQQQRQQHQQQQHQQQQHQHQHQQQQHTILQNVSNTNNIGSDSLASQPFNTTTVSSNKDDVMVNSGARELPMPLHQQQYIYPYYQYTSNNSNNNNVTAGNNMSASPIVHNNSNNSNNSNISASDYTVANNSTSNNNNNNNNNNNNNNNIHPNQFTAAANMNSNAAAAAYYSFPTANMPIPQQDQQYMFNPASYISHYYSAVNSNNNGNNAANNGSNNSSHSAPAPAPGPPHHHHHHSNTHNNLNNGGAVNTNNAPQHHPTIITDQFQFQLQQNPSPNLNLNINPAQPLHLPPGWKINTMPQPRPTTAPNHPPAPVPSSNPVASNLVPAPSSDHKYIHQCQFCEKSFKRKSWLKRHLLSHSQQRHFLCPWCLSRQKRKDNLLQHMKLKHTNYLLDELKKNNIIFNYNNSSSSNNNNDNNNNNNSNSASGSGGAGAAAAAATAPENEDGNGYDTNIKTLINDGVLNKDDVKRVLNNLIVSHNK
Method: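 Universal 'all 10-mer' protein binding microarrays (Agilent AMADID 015681) probed with GST-tagged S. cerevisiae TFs (full-length or DBD) made by in vitro transcription/translation (PURExpress), about 100-200 nM. Bound TF was detected with fluorescent anti-GST. Each ungapped 8-mer (which stands for itself and its reverse complement) is scored by the PBM enrichment score (E-score), a modified Wilcoxon-Mann-Whitney statistic from -0.5 to +0.5, computed with the Universal PBM Analysis Suite. Scale: above 0.35 generally sequence-specific binding.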

Row | Sequence | PBM E-score
1 | CCACTACG | -0.0192
2 | ACACGTTC | 0.303
3 | ACAGATCG | -0.134
4 | TCAGGCCA | -0.0359
5 | AAGGCTCA | 0.336
6 | ACATGATC | 0.385
7 | AGTCTATA | -0.0584
8 | GGCGTGAC | 0.017
9 | GGCCTAAA | 0.0327
10 | AGCCTGCA | 0.344
11 | CACGTTGC | 0.158
12 | CGACATAA | 0.0835
13 | AGCCTGTA | 0.342
14 | ATTCACTA | 0.124
15 | CTACAGGA | 0.242
16 | AAAAGGCT | 0.0632
17 | CGGTGTCC | -0.376
18 | CGCATGGA | -0.0319
19 | CGTGTAGC | 0.228
20 | CTATTACA | 0.378
21 | ACGTGTCG | 0.24
22 | GGTAGAGA | -0.198
23 | AGTCAGTG | -0.157
24 | CTATGAAC | 0.2
25 | AGGTACAC | 0.366

Row | Sequence | PBM E-score
26 | CTGCAGGC | 0.406
27 | AATATGTA | 0.277
28 | AGGTACGG | 0.39
29 | CTTCCTAA | 0.0478
30 | CGCTGGTC | -0.275
31 | ATCTTGGG | -0.157
32 | ATGCACTC | -0.061
33 | ACATGTCT | 0.235
34 | CTGAGGCA | 0.257
35 | ACATAGGC | 0.373
36 | AGTTCCTG | 0.403
37 | AATCTATG | -0.00189
38 | ACTATGTC | 0.104
39 | ACGTACCG | 0.00315
40 | ACTGTAAA | 0.191
41 | GCTTCCTA | 0.106
42 | CGAATTCG | -0.137
43 | ACGCTTAA | 0.114
44 | CGCATGTC | 0.146
45 | ATCAGGCC | -0.0425
46 | GCGGCACC | -0.159
47 | ATTAGGCC | -0.111
48 | AGTCACCG | 0.0455
49 | GAAATACA | 0.328
50 | CTCTAACA | 0.0488

Row | Sequence | PBM E-score
51 | ATTAGAAC | 0.0827
52 | CGTGCCTC | 0.469
53 | ATACATGG | 0.374
54 | TAGCACGA | -0.0559
55 | GGTGCCAA | -0.14
56 | CACAGGTA | 0.352
57 | CCATGATC | -0.251
58 | ACGTTAAC | 0.25
59 | GGTTTACA | 0.333
60 | ACGGCAAT | 0.0994
61 | AAAGTCGG | -0.0308
62 | CCTGCAGC | 0.0434
63 | CCATGTAC | 0.327
64 | ACGAAAGG | 0.153
65 | AGAGGAAA | 0.0488
66 | AAGGTAGT | -0.0675
67 | GTCATGTA | 0.356
68 | ACACGTGA | 0.273
69 | AGACATGA | 0.198
70 | CATTGTGA | -0.0102
71 | CGTGTACC | 0.277
72 | ATGCTGCG | -0.101
73 | CAGGGACG | 0.0493
74 | AATACACC | 0.271
75 | GATGTTAA | 0.268

Row | Sequence | PBM E-score
76 | CGCTCATA | -0.225
77 | GTTCCTGA | 0.428
78 | CATCAGGG | -0.0517
79 | AATGAGCT | -0.0919
80 | ATCTGCCC | -0.0711
81 | AGCGAGAG | -0.117
82 | AGCAGAAT | 0.059
83 | GGTAGGTA | 0.269
84 | GGAGATAC | -0.137
85 | TAGGTACA | 0.36
86 | GAAGGAAA | 0.454
87 | CATGTAGC | 0.276
88 | CGGTCTAC | -0.0115
89 | CCCAGTGA | -0.203
90 | GAGGGACC | -0.298
91 | GATGACGC | 0.0115
92 | GCAGACAC | -0.00428
93 | ATGTACAT | 0.378
94 | GGGTGTAA | 0.223
95 | TAACTCCA | -0.179
96 | ACCAACCG | -0.16
97 | AACACAAA | 0.22
98 | CGATCAAC | 0.0859
99 | CGTAGGTA | 0.285
100 | CAACACGA | 0.363

Row | Sequence | PBM E-score
101 | AAGCAGAC | -0.0963
102 | CCCTAGTC | -0.163
103 | CAGGTAAG | 0.271
104 | GCCATGTA | 0.383
105 | AGACATGC | 0.0904
106 | GGGGGGAA | -0.375
107 | AATCGACA | 0.201
108 | AGATGTTG | -0.102
109 | GGTGGTGA | -0.179
110 | ACAGTAGT | -0.0747
111 | TAAATACA | 0.366
112 | ATTCCTGA | 0.136
113 | ACATGTAT | 0.357
114 | ACTGGCTG | -0.261
115 | CAAGGCCC | 0.0163
116 | ACATGTAA | 0.437
117 | TACACGCA | 0.346
118 | CATTAACA | 0.299
119 | GCGTTGGA | 0.0942
120 | AAAGGTAC | 0.42
121 | AAGGGGAA | -0.0624
122 | CGTAGCCC | -0.0561
123 | ATGCCTTC | 0.36
124 | AGGAAAAG | 0.305
125 | AGGGTCCG | -0.269

Row | Sequence | PBM E-score
126 | CTATGTAA | 0.41
127 | ATTACATA | 0.406
128 | GCGTGTGA | 0.177
129 | AAATCGCC | -0.255
130 | TAGGAACA | 0.416
131 | CACATGTA | 0.344
132 | GGCCGAAA | -0.186
133 | ACATGCGT | 0.341
134 | CAAGCAGC | -0.0458
135 | AACGTGCC | 0.397
136 | TCTACTAA | 0.0381
137 | GCCATGGA | -0.144
138 | ACCGAATC | -0.00094
139 | ATTTCCCA | -0.0389
140 | ATAACACG | 0.391
141 | CTCAGCAG | -0.113
142 | CACGCGCC | 0.181
143 | AAACAGGC | 0.301
144 | CAAAGAAC | 0.197
145 | ATGGCCAT | -0.171
146 | AATAAGTA | 0.124
147 | CCCATGTC | 0.0657
148 | GCAGGTAA | 0.385
149 | AACTGGAT | -0.153
150 | AGCCCGAT | -0.195

Row | Sequence | PBM E-score
151 | AGGCGTTG | 0.185
152 | CGCAGGCA | 0.482
153 | ACCGTGTA | 0.397
154 | CCTACCTA | 0.156
155 | CATGTTTA | 0.371
156 | ATCTACAA | 0.205
157 | GGGAACGA | -0.122
158 | AGGTTGTC | -0.0425
159 | GAAAGGTA | 0.228
160 | ACACGGTA | 0.34
161 | CACACGTA | 0.208
162 | CGTGTAAA | 0.438
163 | CCCTGCGA | -0.212
164 | ACAGGCTG | 0.0165
165 | CTAAAGGC | 0.35
166 | ATGAATGG | -0.0783
167 | CATTACAC | 0.384
168 | CAAGGCGC | 0.191
169 | CCATCTCC | -0.26
170 | CTTTTACA | 0.345
171 | GGCACGAA | 0.271
172 | GCCTGTTA | 0.35

From the supplement of paper PMC3334620
